Tests used:
[1] = test system: E18 rat cortical neuron-glia co-culture; assay: fiber score / MBP score (myelination specific beyond OL differentiation) (ratio); higher = more myelination-specific MBP alignment; conditions: treatment time: 8 days (DIV5-DIV13)
Procedure, shortened: (§1)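 Primary E18 rat cortical co-cultures (papain-dissociated, 20,000 cells/well on poly-d-lysine/laminin 96-well plates) received library compounds at 1 or 5 µM in myelination medium from DIV5 to DIV13. Cells were fixed in 4 % paraformaldehyde and immunostained for MBP and Olig2 with DAPI, and four 10X fields per well in duplicate wells were analysed. The read-out is fiber score (continuous MBP fiber length per Olig2+ nucleus) divided by MBP score (thresholded MBP area × intensity per Olig2+ nucleus).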

[2] = test system: E18 rat cortical neuron-glia co-culture; assay: myelination (MBP fiber length per Olig2+ nucleus), % of 1 µM DAPT response (DMSO = 0) (% of DAPT); higher = more myelination, active = 50 or more; conditions: treatment time: 8 days (DIV5-DIV13)
Procedure, shortened: as §1, with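 “Myelination was continuous straight” for “The read-out is fiber score (continuous”, “nucleus, normalised to 0.1 % DMSO (0) and a 1 µM positive control (100).” for “nucleus) divided by MBP score (thresholded MBP area × intensity per Olig2+ nucleus).”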

Compound	fiber score / MBP score ([1]; 1 µM)	fiber score / MBP score ([1]; 5 µM)	myelination ([2]; 1 µM)	myelination ([2]; 5 µM)
CC(CCc1ccccc1)NCC(O)c1ccc(O)c(C(N)=O)c1 (stereo not given) [Labetalol]	0.511	0.693	-16.1 (inactive)	-9.26 (inactive)
c1ccc(-c2ccc(C(c3ccccc3)n3ccnc3)cc2)cc1 (stereo not given) [Bifonazole]	0.241	1.22	-18.8 (inactive)	-26.8 (inactive)
C[C@H]1COc2c(C3(N)CC3)c(F)cc3c(=O)c(C(=O)O)cn1c23 [Pazufloxacin]	0.814	1.19	-22.4 (inactive)	17.6 (inactive)
O=C1c2cccc3c2[C@H](CCC3)CN1[C@@H]1CN2CCC1CC2 [Palonosetron]	0.728	0.587	-11.1 (inactive)	-11.5 (inactive)
CO/N=C(\C(=O)N[C@@H]1C(=O)N2C(C(=O)O)=C(COC(N)=O)CS[C@H]12)c1ccco1 [Cefuroxime]	0.749	0.663	-44.2 (inactive)	-51.7 (inactive)
Nc1ncn([C@@H]2O[C@H](CO)[C@@H](O)[C@H]2O)c(=O)n1 [Azacitidine]	0.686	0.777	3.99 (inactive)	12.8 (inactive)
CN(C)c1ccc(O)c2c1C[C@H]1C[C@H]3[C@H](N(C)C)C(O)=C(C(N)=O)C(=O)[C@@]3(O)C(O)=C1C2=O [Minocycline]	0.788	0.583	-6.54 (inactive)	-5.86 (inactive)
CN1CCC[C@H]1c1cccnc1 [Nicotine]	0.761	1.06	-10.1 (inactive)	2.28 (inactive)
COc1ccccc1N1CCN(CCCNc2cc(=O)n(C)c(=O)n2C)CC1 [Urapidil]	0.767	0.799	-28.5 (inactive)	-23.7 (inactive)
COC(=O)Nc1nc2cc(C(=O)c3ccccc3)ccc2[nH]1 [Mebendazole]	0.624	0.207	71.4	-22.3 (inactive)
CC(C)NCC(O)c1ccc(NS(C)(=O)=O)cc1 (stereo not given) [Sotalol]	0.726	0.499	-33.5 (inactive)	-60.5 (inactive)
CC(C)(C)NCC(O)COc1cccc2c1CC(O)C(O)C2 (stereo not given) [Nadolol]	0.767	0.949	-13.9 (inactive)	-7.81 (inactive)
O=C(NCCO[N+](=O)[O-])c1cccnc1 [Nicorandil]	0.852	1.17	-8.12 (inactive)	-1.77 (inactive)
CN1CCCC(n2nc(Cc3ccc(Cl)cc3)c3ccccc3c2=O)CC1 (stereo not given) [Azelastine]	0.861	0.855	-2.34 (inactive)	-2.84 (inactive)
NC12CC3CC(CC(C3)C1)C2 [Amantadine]	0.736	0.883	-4.46 (inactive)	0.678 (inactive)
Nc1ccc(O)c(C(=O)O)c1 [Mesalamine]	0.748	0.63	-20.4 (inactive)	-28.3 (inactive)
O=C(CCCN1CCC(O)(c2ccc(Cl)cc2)CC1)c1ccc(F)cc1 [Haloperidol]	0.526	0.498	-18 (inactive)	-13.9 (inactive)
COc1ccccc1OCC(O)COC(N)=O (stereo not given) [Methocarbamol]	0.67	0.985	-9.38 (inactive)	-3.49 (inactive)
CCOC(=O)c1ncn2c1CN(C)C(=O)c1cc(F)ccc1-2 [Flumazenil]	0.859	0.835	-6.81 (inactive)	-19.8 (inactive)
Oc1ccc(/C=C/c2cc(O)cc(O)c2)cc1 [Resveratrol]	0.549	0.685	-12 (inactive)	-13.3 (inactive)
O=C1NC(C(=O)O)CS1 (stereo not given) [2-oxothiazolidine-4-carboxylic acid]	0.704	0.758	-34.3 (inactive)	-59.9 (inactive)
CN(C)[C@@H]1C(O)=C(C(=O)NCN2CCCC2)C(=O)[C@@]2(O)C(O)=C3C(=O)c4c(O)cccc4[C@@](C)(O)[C@H]3C[C@@H]12 [Rolitetracycline]	0.779	0.832	-9.77 (inactive)	-5.55 (inactive)
NCc1ccc(S(N)(=O)=O)cc1 [Mafenide]	1.07	0.912	6.37 (inactive)	3.49 (inactive)
CC(C)OC(=O)C(C)(C)Oc1ccc(C(=O)c2ccc(Cl)cc2)cc1 [Fenofibrate]	0.901	0.661	-0.815 (inactive)	21.8 (inactive)
O=C(O)c1cc(-c2ccc(F)cc2F)ccc1O [Diflunisal]	0.772	1.08	-4.48 (inactive)	6.86 (inactive)
